We go through 13 compounds from PMC11062922 (Nature Chemical Biology, 2023).

For test [1], the system named is PRKACG. Details: species or system human, MV4-11 + K-562 + COLO205 + SK-N-BE2 + OVCAR-8. To be noted: compound concentrations:0.3nM, 1nM, 3nM, 10nM, 30nM, 100nM, 300nM, 1000nM,R2:0.71933853436235096,slope:7.8735043887932097,EC50 Standard Error, by the legend:Standard error of the EC50 estimation as provided by the drc package.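 Also: competition pulldown with Kinobeads ε in cell lysates, inhibitor preincubated 45 min at 4 °C, bound kinases quantified by LC–MS/MS against DMSO control.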
In test [2] the test system is CSNK2A2. To be noted: hek293t cells.
Test [3] has as its system BMPR1B. Details: species or system human, MV4-11 + K-562 + COLO205 + SK-N-BE2 + OVCAR-8. To be noted: read-out: apparent Kd, n = 1.
For test [4], the system named is CAMK2B. Details: species or system human, MV4-11 + K-562 + COLO205 + SK-N-BE2 + OVCAR-8. To be noted: read-out: apparent Kd; compound concentrations: 100 nM and 1000 nM (sheet 'Samples'), CATDS: 6.4404686092337498E-3; n = 1.
Test [5] relates to CAMK2G. Further details: species or system human, MV4-11 + K-562 + COLO205 + SK-N-BE2 + OVCAR-8. To be noted: read-out: apparent Kd, compound concentrations: 100 nM and 1000 nM (sheet 'Samples'), n = 1.
For test [6], the system named is CDK12. Details: species or system human, MV4-11 + K-562 + COLO205 + SK-N-BE2 + OVCAR-8. To be noted: read-out: apparent Kd; compound concentrations: 100 nM and 1000 nM (sheet 'Samples'), CATDS: 3.82162717704907E-3; n = 1.
The test system of test [7] is EPHA7. Details: species or system human, MV4-11 + K-562 + COLO205 + SK-N-BE2 + OVCAR-8. To be noted: read-out: apparent Kd, compound concentrations: 100 nM and 1000 nM (sheet 'Samples'), n = 1.
Test [8] relates to ERN2. Further details: species or system human, MV4-11 + K-562 + COLO205 + SK-N-BE2 + OVCAR-8. To be noted: read-out: apparent Kd, n = 1.
Test [9] has as its system MAP3K1. Details: species or system human, MV4-11 + K-562 + COLO205 + SK-N-BE2 + OVCAR-8. To be noted: read-out: apparent Kd; compound concentrations: 100 nM and 1000 nM (sheet 'Samples'), CATDS: 4.4631882369260602E-3; n = 1.
Test [10] deals with MAP3K6. Further details: species or system human, MV4-11 + K-562 + COLO205 + SK-N-BE2 + OVCAR-8. To be noted: read-out: apparent Kd, compound concentrations: 100 nM and 1000 nM (sheet 'Samples'), n = 1.
The test system of test [11] is MDN1. Further details: species or system human, MV4-11 + K-562 + COLO205 + SK-N-BE2 + OVCAR-8. To be noted: read-out: apparent Kd; compound concentrations: 100 nM and 1000 nM (sheet 'Samples'), CATDS: 5.0398543071368297E-3; n = 1.
For test [12], the system named is PI4KB. Further details: species or system human, MV4-11 + K-562 + COLO205 + SK-N-BE2 + OVCAR-8. To be noted: read-out: apparent Kd; compound concentrations: 100 nM and 1000 nM (sheet 'Samples'), CATDS: 8.6005526131726403E-3; n = 1.
The subject of test [13] is PIK3CB. Further details: species or system human, MV4-11 + K-562 + COLO205 + SK-N-BE2 + OVCAR-8. To be noted: read-out: apparent Kd; compound concentrations: 100 nM and 1000 nM (sheet 'Samples'), CATDS: 8.3047003401232992E-3; n = 1.
Test [14] concerns RIPK3. Further details: species or system human, MV4-11 + K-562 + COLO205 + SK-N-BE2 + OVCAR-8. To be noted: read-out: apparent Kd, n = 1.
In test [15] the test system is GRK6. Details: species or system human, MV4-11 + K-562 + COLO205 + SK-N-BE2 + OVCAR-8. To be noted: read-out: apparent Kd; compound concentrations: 100 nM and 1000 nM (sheet 'Samples'), CATDS: 6.7200037487984698E-3; n = 1.
Test [16] relates to NME2;NME2P1. Further details: species or system human, MV4-11 + K-562 + COLO205 + SK-N-BE2 + OVCAR-8. To be noted: read-out: apparent Kd; compound concentrations: 100 nM and 1000 nM (sheet 'Samples'), CATDS: 0.103585369709675; n = 1.
In test [17] the test system is PIM3. Further details: species or system human, MV4-11 + K-562 + COLO205 + SK-N-BE2 + OVCAR-8. To be noted: read-out: apparent Kd, compound concentrations: 100 nM and 1000 nM (sheet 'Samples'), n = 1.
[18] abbreviates: compound concentrations:100 nM and 1000 nM (sheet 'Samples').

One may read the EC50 as the concentration needed to bring the measured effect to its halfway point.

Where two headings read alike, the source gives them in different places.

Take `CCn1c(-c2nonc2N)nc2c(C#CC(C)(C)O)nc(OCCNC)cc21.Cl` [GSK949675A]: in test [1], the EC50 is 303 nM. Also, the Kd in test [1] (read-out: apparent Kd) is 262 nM.

Consider `COc1cc(Nc2ncc3c(C)nc(-c4cc5ccccc5[nH]4)n3n2)cc(OC)c1OC` [GW869516X], for which the IC50 in [2] (read-out: Average, SD, n = 2) is 319 nM; in test [2] (read-out: Rep 1), 135 nM; in test [2] (read-out: Rep 2), 503 nM.

For `CNC(=O)c1ccccc1Nc1nc(Nc2ccc(N3CCOCC3)cc2)ncc1Cl.Cl` [GSK1576028A], in test [3] (setting [18]), the potency estimated from few doses is 429 nM.

In the case of `Cn1ncc2c(N)ncnc21` [SKF-18267], the potency estimated from few doses is 311 nM in test [3] (compound concentrations: 100 nM and 1000 nM (sheet 'Samples'), CATDS: 8.9058122855820206E-3); 514 nM in [4]; 382 nM in test [5] (CATDS: 7.7542498365532697E-3); 1510 nM in [6]; 1210 nM in [7] (CATDS: 4.1620084388922602E-3); 877 nM in test [8] (compound concentrations: 100 nM and 1000 nM (sheet 'Samples'), CATDS: 4.8185865403999398E-3). In addition, the potency estimated from few doses in test [9] was 1030 nM; in test [10] (CATDS: 4.1891325824414301E-3), 1190 nM; in test [11] it was 801 nM; in test [12], 328 nM; in [13], 345 nM; in [14] (compound concentrations: 100 nM and 1000 nM (sheet 'Samples'), CATDS: 3.42256468250394E-3) it was 2080 nM.

Regarding `Cc1cccc(Nc2nc(N[C@H]3CCCC[C@H]3N)ncc2C(N)=O)c1.Cl` [GSK986310C], the potency estimated from few doses in [8] (setting [18]) is 1400 nM.

For `Cl.NCc1ccc(-c2nc(-c3ccc(Cl)c(O)c3)c(-c3ccncc3)[nH]2)cc1` [SB-476429-A], the potency estimated from few doses in [14] (setting [18]) is 1200 nM.

Consider `CN(c1ccc(NC(=O)N2CCN(CCCN3CCOCC3)CC2)cc1)c1ccnc(Nc2ccc(CS(C)(=O)=O)cc2)n1.Cl` [GW830899A], for which, in [5] (CATDS: 3.6233110942478698E-2), the potency estimated from few doses was 457 nM.

For `CCOC(=O)N1CCC(n2cnc(-c3ccc(F)cc3)c2-c2ccnc(N)n2)CC1` [SB-219952], in test [7] (CATDS: 8.0080287869844797E-3), the potency estimated from few doses is 1690 nM.

`O=C1N=C(NCCc2ccc(Cl)cc2)S/C1=C\c1ccc2ncccc2c1` [RO4498479-000]: the potency estimated from few doses in test [15] was 1960 nM.

Regarding `CS(=O)(=O)Nc1cccc(-c2ccc3c(NC(=O)C4CC4)n[nH]c3c2)c1` [SB-742864], the potency estimated from few doses in [16] is 1910 nM.

For `FC(F)(F)c1ccc(-c2ncn(CCCN3CCOCC3)c2-c2ccncc2)cc1` [SB-217780], the potency estimated from few doses in test [10] (CATDS: 0.20378278704682301) was 1720 nM.

`COc1cc(Nc2nccc(N3CCC(NC(=O)c4cccc(NC(C)=O)c4)C3)n2)cc(OC)c1OC` (stereo not drawn) [GSK1379754A]: in test [17] (CATDS: 9.0008616948043199E-2), the potency estimated from few doses was 1470 nM.

As for `O=C(O)C(F)(F)F.O=c1[nH]ccc2nc(N[C@@H]3CCNC3)nc(Nc3ccc4c(c3)S(=O)(=O)CC4)c12` [GSK2181306A], the potency estimated from few doses in test [17] (CATDS: 5.1317659487183503E-2) was 36.4 nM.
